Myeloid diff MLP = induction of myeloid progenitor differentiation, primary screen, cell-based, flow cytometry, MLPCN library; ER-HoxA9 myeloid progenitors, lysozyme-GFP differentiation; calls only at 10 µM; hit rate 1% among 360,000; AID 624256, 2012;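 active = normalized GFP-positive differentiation at or above the plate's own cutoff, the solvent-only control mean plus 3 SD; inconclusive = no clear call, values can overlap the other calls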;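 also: cells exposed to compound for four days before flow analysis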
ABCB6 inh MLPCN = ABCB6 transporter inhibitors, primary screen, K562-ABCB6 cells, flow cytometry, MLPCN library; K562-ABCB6 porphyrin accumulation, 1 h; stronger effect = lower value; ATP-binding cassette sub-family B member 6 (Homo sapiens), Q9NP58; hit rate 0.19% among 360,000; fluorescence ratio to DMSO, % at 10 µM; AID 602162, 2011;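 active = fluorescence ratio to DMSO below 75%, the collection mean minus 3 SD; inconclusive = too few cells collected in the well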;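 also: signal is porphyrin accumulated inside mitochondria; 100% equals median channel fluorescence of DMSO control wells; lower ratio means ABCB6 inhibition with less porphyrin fluorescence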
Target sequence (Q9NP58 whole entry, looked up): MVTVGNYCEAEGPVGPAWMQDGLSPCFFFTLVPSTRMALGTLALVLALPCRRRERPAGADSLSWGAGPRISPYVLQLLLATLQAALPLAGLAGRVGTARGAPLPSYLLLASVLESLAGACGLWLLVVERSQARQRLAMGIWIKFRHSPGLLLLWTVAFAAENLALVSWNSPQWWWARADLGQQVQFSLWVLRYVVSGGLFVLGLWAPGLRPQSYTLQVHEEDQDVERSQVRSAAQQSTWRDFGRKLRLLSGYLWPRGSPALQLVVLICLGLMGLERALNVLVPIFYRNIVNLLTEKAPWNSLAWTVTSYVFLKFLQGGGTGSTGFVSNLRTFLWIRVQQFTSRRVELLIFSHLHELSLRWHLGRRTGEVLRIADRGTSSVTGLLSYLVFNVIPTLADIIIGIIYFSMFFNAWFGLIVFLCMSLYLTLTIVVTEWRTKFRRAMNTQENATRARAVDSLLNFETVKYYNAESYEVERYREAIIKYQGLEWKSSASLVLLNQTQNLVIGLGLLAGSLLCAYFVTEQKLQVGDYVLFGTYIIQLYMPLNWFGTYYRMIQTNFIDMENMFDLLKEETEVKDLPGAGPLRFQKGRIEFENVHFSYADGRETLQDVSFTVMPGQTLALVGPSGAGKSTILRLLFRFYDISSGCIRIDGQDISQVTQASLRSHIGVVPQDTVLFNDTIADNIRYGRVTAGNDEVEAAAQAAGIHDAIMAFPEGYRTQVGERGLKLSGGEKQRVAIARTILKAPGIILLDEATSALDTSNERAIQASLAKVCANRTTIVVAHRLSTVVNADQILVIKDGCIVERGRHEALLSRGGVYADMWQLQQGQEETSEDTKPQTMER
Granule exo inh = LAMP-1 surface exposure blockers, TALL-104 cells – cell-based, flow cytometry, MLPCN library, primary screen; TALL-104 LAMP-1 surface exposure; cells stimulated with thapsigargin and PMA; hit rate 0.66% among 360,000; inhibition, % at 10 µM;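 active = inhibition above about 55%, limit read from the data; inconclusive = no clear call, values can overlap the other calls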
ABCB6 blocker 1 = ABCB6 transporter inhibitors, confirmation, K562-ABCB6 cells, flow cytometry, cherry pick 1; K562-ABCB6 porphyrin accumulation, 1 h; stronger effect = lower value; AID 602430, 2012; shares compounds with ABCB6 inh MLPCN; ratio response (% of DMSO), % at 10 µM; 700 tested, under 10 active;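 active = repeat-averaged ratio response below 75% of DMSO, the collection mean minus 3 SD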;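 also: median porphyrin fluorescence at 575 nm with 488 nm excitation from mitochondria; lower ratio means less porphyrin signal so ABCB6 inhibition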
Exocytosis CP01 = inhibitors of lytic granule exocytosis, confirmation, TALL-104 cells, flow cytometry, Cherry Pick01 | shares compounds with Granule exo inh | LAMP-1 externalization; stimulated with PMA plus thapsigargin | inhibition, % at 10 µM | hit rate 11% among 1,500 | AID 651954, 2012; in the data active = inhibition above about 60%;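 also: 0% = stimulated vehicle wells and 100% = unstimulated wells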
Numbers without * were called inactive; i = inactive; ? = inconclusive; / = no result given; + = active, no number. Compounds with a hit are over-represented: about 1.8% of the library has one in this group of screens.

SMILES	Myeloid diff MLP	ABCB6 inh MLPCN	Granule exo inh	ABCB6 blocker 1	others
O=C(Nc1ccc(F)cc1)c1nc(S(=O)(=O)Cc2ccccc2)ncc1Cl	?	46.0*	78.5*	93.0	Exocytosis CP01=65.5*
CCOc1ccccc1NC(=O)Nc1ccc2c(c1)OCO2	i	99.0	-3.6	/
CC1(C(=O)NS(=O)(=O)c2ccccc2)CCN1C(=O)C1(c2ccc(Cl)cc2)CC1 (stereo unspecified)	i	71.0*	14.5	102.0
N#Cc1ccccc1NC(=O)c1ccc2c(c1)OCCO2	i	91.0	-0.5	/
Cc1c(C(=O)Nc2c(F)cccc2F)sc2ncn(CC(=O)N3CCCCC3)c(=O)c12	i	99.0	-9.7	/
CC(=O)C1=C(O)C(=O)N(c2ccc(S(=O)(=O)Nc3nccs3)cc2)C1c1ccc(F)cc1 (stereo unspecified)	i	90.0	-2.8	/
COc1ccc(NC(=O)c2sc3nc4n(c(=O)c3c2C)CCC4)c(OC)c1	/	/	/	102.0
CCOC(=O)N1CCN(CCC(=O)c2ccc(Cl)cc2)CC1	i	96.0	35.1	/
CC1(c2nnnn2Cc2ccccc2)CCC(=O)N1Cc1cccc(C(F)(F)F)c1 (stereo unspecified)	i	99.0	-2.7	/
Cc1nc(SCc2ccc(Cl)cc2)ncc1C(=O)O	i	110.0	-0.3	/
CCOC(=O)c1c(C)oc2c1cc(O)c1ccccc12	i	112.0	44.6	/
COc1ccc(N2CCCC2)c(NC(=O)COc2ccccc2Cl)c1	i	96.0	25.1	/
CC(C)Cn1c(N)c(C(=O)COC(=O)c2ccc(Br)cc2)c(=O)n(C)c1=O	i	101.0	2.4	/
COc1ccccc1-c1cc(C(F)(F)F)nc(S(=O)(=O)CCCC(=O)NC(C)C)n1	?	86.0	4.2	/
Cc1ccc(NC(=O)CC2SC3=NCCCN3C2=O)c(C)c1 (stereo unspecified)	i	93.0	67.1*	/	Exocytosis CP01=-11.9
CC(=O)NC(c1ccccc1)c1nc(-c2ccc(Cl)cc2)cs1 (stereo unspecified)	i	101.0	-2.2	/
CCOc1ccc(C(C)=O)cc1Cn1c(=O)oc2ccccc21	i	94.0	?	/
CCOC(=O)N1CCN(C(=O)CCNS(=O)(=O)c2ccccc2)CC1	i	98.0	-1.6	/
Nc1ccc(-c2nc3ccc(N)cc3o2)cc1	i	104.0	63.2*	/	Exocytosis CP01=-3.2
Cc1ccc(NC(=O)COC(=O)CCCC2=NS(=O)(=O)c3ccccc3N2)cc1C	i	10.0*	-3.6	99.0
COc1cc(OC)c(C#N)c(S(=O)(=O)Cc2ccccc2)c1	i	68.0*	-4.2	99.0
CCCCNc1ncnc2[nH]ncc12	i	100.0	2.6	/
Cn1c(=O)c2c(nc(NCCOc3ccc(C(C)(C)C)cc3)n2C)n(C)c1=O	i	74.0*	2.4	102.0
CC1Cc2ccccc2N1C(=S)Nc1cccc(S(=O)(=O)N(C)C)c1 (stereo unspecified)	i	104.0	-4.0	/
O=C(CSC1=NC2(CCCCC2)N=C1c1ccccc1)Nc1ccc2c(c1)OCCO2	+	97.0	25.9	/
SMILES	Myeloid diff MLP	ABCB6 inh MLPCN	Granule exo inh	ABCB6 blocker 1	others
CCCNC(=O)C1(C)CCCN(C(=O)c2ccc3ccccc3c2)C1 (stereo unspecified)	i	101.0	1.4	/
O=C1C2CCCN2C(=O)N1CCCCN1CCN(c2ccc(F)cc2)CC1 (stereo unspecified)	i	100.0	-6.0	/
Cc1ccc(NC(=O)C(C)OC(=O)c2ccc(NC(=O)CC#N)cc2)cc1S(=O)(=O)N1CCOCC1 (stereo unspecified)	i	94.0	0.5	/
Cc1ccc(NC(=O)CC2SCCNC2=O)cc1Cl (stereo unspecified)	i	67.0*	0.3	100.0
C=C(C)COc1ccc(-c2[nH]ncc2-c2ccc(OC)cc2)c(O)c1	i	92.0	1.1	/
CCOC(=O)N1CCN(C(=O)c2cnn3c(C)c(Cc4ccc(C)cc4)c(C)nc23)CC1	i	111.0	0.1	99.0
CC(CCc1ccccc1)NC(=O)c1ccccc1Cl (stereo unspecified)	i	100.0	-0.3	/
Cc1cccc(C(=O)OCC(=O)NCCN2C(=O)CSC2=O)c1[N+](=O)[O-]	i	101.0	-4.1	/
Cc1cccc(C(C)C)c1NC(=O)COC(=O)CCC(=O)N(CC(C)C)c1c(N)n(CC(C)C)c(=O)[nH]c1=O	i	97.0	-6.4	99.0
CC12CCC(C(=O)N(CCCN3CCN(Cc4ccccc4)CC3)C1=O)C2(C)C (stereo unspecified)	i	100.0	2.4	/
CC12CCC(C(=O)N(CCCCN3CCN(c4ccccn4)CC3)C1=O)C2(C)C (stereo unspecified)	i	58.0*	1.8	99.0
CC1(C(=O)NS(=O)(=O)c2ccc(C#N)cc2)CCN1C(=O)C1(c2ccccc2)CCCC1 (stereo unspecified)	i	101.0	-2.0	100.0
CN(CC(=O)Nc1ccc(Cl)cc1)Cc1cc(=O)n2ccsc2n1	i	105.0	-0.3	/
Cc1cc(OC(F)F)ccc1NC(=O)Nc1ccc2c(c1)OCO2	i	101.0	1.8	/
Cc1ccc(C(=O)NNC2=Nc3cccc4cccc2c34)cc1	i	96.0	-1.6	/
O=C(Oc1ccc(/C=N/n2cnnc2)cc1)c1cccc([N+](=O)[O-])c1	i	73.0*	-1.4	99.0
CCOc1ccccc1NC(=O)C(OC(=O)c1ccccc1)c1ccccc1 (stereo unspecified)	i	96.0	-1.2	/
CCN1C(=O)N[C@@H](c2cccc(C(F)(F)F)c2)[C@@H](C(=O)OC)[C@H]1C	i	96.0	101.1*	/	Exocytosis CP01=-12.2
CN(C)S(=O)(=O)Nc1ccccc1F	i	103.0	-0.4	/
Cc1cc(C)nc(NNC(=O)NC2CCCCC2)n1	i	101.0	-3.3	/
CCN(CC)S(=O)(=O)c1cccc(-c2nnc(SCC(=O)NCCC3=CCCCC3)n2N)c1	i	71.0*	0.1	100.0
Cc1ccc(F)c(S(=O)(=O)NC(=O)C2(C)CCN2C(=O)C2(c3ccc(Cl)cc3)CCC2)c1 (stereo unspecified)	i	97.0	13.2	/
CC1(C(=O)NS(=O)(=O)c2ccc3ccccc3c2)CCN1C(=O)Cc1ccc(Cl)cc1Cl (stereo unspecified)	i	97.0	-4.1	/
COc1ccc(OCCCC(=O)Nc2nccs2)cc1	i	93.0	-3.3	/
COc1ccc(CC(=O)Nc2ccc(/C(C)=N\NC(=O)c3ccc(Br)o3)cc2)cc1	i	98.0	15.7	/

Bioassay records from PubChem BioAssay.
